Screening results deposited in PubChem by National Center for Advancing Translational Sciences (NCATS).
Giardia FBPA inh = blocks Giardia fructose-bisphosphate aldolase activity. Potency, µM (titrated, usually from 59.6 µM), actives largely listed as inhibitors. purified Giardia FBPA. actives 0.71% (n = 290,000). A8B2U2; also: nearly all actives have a fitted effect of over 55% in size
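Giardia FBPA (40 nM reagent) was preincubated 10 min at RT with compound (up to 57.5 uM final), then substrate plus GAPDH/TPI/NAD/arsenate coupling system with diaphorase/resazurin was added; resorufin fluorescence (525/598 nm) was read after 20 min.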
AmpC detergent = AmpC beta-lactamase inhibition with detergent present; Potency, µM (titrated, usually from 114 µM), most hits filed as inhibitors; actives 0.041% (n = 370,000); P00811; AmpC hydrolysis of nitrocefin, absorbance 480 nm, 0.01% Triton; also: nearly all actives have a fitted effect of over 25% in size
Target sequence (P00811 whole entry, looked up): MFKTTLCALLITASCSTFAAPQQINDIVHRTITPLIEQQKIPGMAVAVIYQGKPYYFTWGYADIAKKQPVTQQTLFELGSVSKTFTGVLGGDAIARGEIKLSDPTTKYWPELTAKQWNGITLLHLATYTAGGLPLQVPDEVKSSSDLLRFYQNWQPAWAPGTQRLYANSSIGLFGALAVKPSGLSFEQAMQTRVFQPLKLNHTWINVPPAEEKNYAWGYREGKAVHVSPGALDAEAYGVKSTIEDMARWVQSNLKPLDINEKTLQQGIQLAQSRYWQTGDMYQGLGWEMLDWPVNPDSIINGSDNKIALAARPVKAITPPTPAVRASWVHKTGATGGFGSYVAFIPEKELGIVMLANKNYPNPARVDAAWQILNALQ
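AmpC (5.3 nM in the dispensed reagent) in 20 mM phosphate pH 7.0 with 0.01% (detergent screen) or 0.0001% Triton X-100 was preincubated with compounds for 15 min at room temperature. Nitrocefin was then added from an 800 uM solution, and hydrolysis was followed at 480 nm.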
AmpC no deterg = blocks E. coli AmpC beta-lactamase in detergent-free assay | P00811 | AmpC nitrocefin hydrolysis, absorbance 480 nm, 0.0001% Triton | Potency, µM (titrated, usually from 57.1 µM), most hits filed as inhibitors | actives 0.52% (n = 330,000) | AID 485341; also: nearly all actives have a fitted effect of over 20% in size
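20 mM phosphate pH 7.0 + 0.01% (detergent screen) or 0.0001% Triton X-100; 5.3 nM AmpC reagent; cpd preinc 15 min RT; nitrocefin (800 uM stock) to start; A480 q20 s × 4 min; Activity was normalised to no-enzyme and no-compound control wells.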
AMA1-RON2 inh = disrupts binding of P. falciparum AMA1 to RON2 | Potency, µM (doses to about 58.2 µM), hits mostly inhibitors | actives 0.2% (n = 360,000) | AlphaScreen AMA1-biotinylated RON2 peptide binding | AID 720542; also: nearly all actives have a fitted effect of over 45% in size
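AMA1 (3D7) with his tag at 25 nM final met compounds first, then biotinylated RON2 peptide at 25 nM; detection used donor plus acceptor beads, 10 µg/mL apiece, read by AlphaScreen after 30 min at room temperature.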
Hits are given with their value. Rows were chosen to be rich in hits. Some 1.1% of all compounds tested hit in one or more screens of this group. Calls follow the shape of the dose curve; as a rule, active = well fitted curve in the direction sought with a large enough effect; inconclusive = small, poorly fitted or top-dose-only effect, or another doubt; inactive = no such curve, though single readings can be large; an effect the other way counts as inactive or inconclusive.

Results for CC(C)(C)C1=CC=C(C(C)(C)C)C(=O)C1=O ?
Giardia FBPA inh: 7.92µM; AmpC detergent: inactive; AmpC no deterg: inactive

How did O=[N+]([O-])c1ccc(/C=N/N2CCN(Cc3ccccc3)CC2)cc1 do in these assays?
Giardia FBPA inh: inactive; AmpC detergent: inactive; AmpC no deterg: inactive; AMA1-RON2 inh: 25.1µM

Results for O=C(Nc1ccc2nc(-c3ccco3)c(-c3ccco3)nc2c1)N1CCCCCC1 ?
Giardia FBPA inh: inconclusive; AmpC detergent: inactive; AmpC no deterg: inactive; AMA1-RON2 inh: 12µM

Results for O=C(Nc1cccc([N+](=O)[O-])c1)c1cc2ccccc2cc1O ?
Giardia FBPA inh: inactive; AmpC detergent: inactive; AmpC no deterg: 13µM; AMA1-RON2 inh: inactive

Results for CCn1ncc(Br)c1C(=O)Nc1ccc(F)cc1F ?
Giardia FBPA inh: inactive; AmpC detergent: inactive; AmpC no deterg: 0.32µM; AMA1-RON2 inh: inactive

What do the screens show for `COc1ccc(Cl)cc1NC(=O)COC(=O)c1cc(NS(=O)(=O)c2cccs2)ccc1O`?
Giardia FBPA inh: inactive; AmpC detergent: inactive; AmpC no deterg: 20µM; AMA1-RON2 inh: inactive

Results for C/C(=N\NC(=O)c1ccc(NS(=O)(=O)c2cccs2)cc1)c1ccc2c(c1)OCO2 ?
Giardia FBPA inh: inactive; AmpC detergent: inactive; AmpC no deterg: 17.8µM; AMA1-RON2 inh: inactive

How did COc1ccccc1NC(=O)c1ccc(NS(=O)(=O)c2cccc3cccnc23)cc1 do in these assays?
Giardia FBPA inh: inactive; AmpC detergent: inactive; AmpC no deterg: 7.94µM; AMA1-RON2 inh: inactive

Results for O=C(Nc1ccc2c(c1)CN(Cc1ccccc1O)CC2)C1CCCO1 (centres undefined) ?
AmpC detergent: inactive; AmpC no deterg: inactive; AMA1-RON2 inh: inactive

What do the screens show for `C/C=C/c1cc(CN2CCN(c3ccc(OC)cc3)CC2)c(O)c(OC)c1`?
Giardia FBPA inh: inactive; AmpC detergent: inactive; AmpC no deterg: inactive; AMA1-RON2 inh: 22µM

What do the screens show for `O=C(C(=Cc1ccc(F)cc1)C(=O)c1ccccc1)c1ccccc1`?
AMA1-RON2 inh: inactive

How did CC(Nc1ccc(Br)cc1)C(=O)NC(=O)NC1CCCCC1 (centres undefined) do in these assays?
AMA1-RON2 inh: inactive

How did O=C(N/N=C/c1ccco1)c1cc(C2CC2)nc2ccccc12 do in these assays?
Giardia FBPA inh: inactive; AmpC detergent: inactive; AmpC no deterg: 28.2µM

Results for Cc1ccc(NC(=O)NNC(=O)c2cc3ccccc3cc2O)cc1 ?
Giardia FBPA inh: inactive; AmpC detergent: inactive; AmpC no deterg: 10µM; AMA1-RON2 inh: inactive

Results for CNCCc1c[nH]c2ccc(O)cc12 ?
Giardia FBPA inh: 1.99µM; AMA1-RON2 inh: inconclusive

What do the screens show for `O=C(Nc1cccc(NC(=O)c2cccs2)c1)c1ccc2c(c1)OCO2`?
Giardia FBPA inh: inactive; AmpC detergent: inconclusive; AmpC no deterg: 10µM; AMA1-RON2 inh: inactive

Results for CCCCn1nc2cc(C(=O)NCc3cc(C(F)(F)F)cc(C(F)(F)F)c3)ccc2c1OC ?
Giardia FBPA inh: inactive; AmpC detergent: inactive; AmpC no deterg: 5.6µM; AMA1-RON2 inh: inactive

How did COCCCn1c(SCC(=O)Nc2ccc(F)cc2)nc2c(sc3ccccc32)c1=O do in these assays?
AmpC detergent: inactive

How did CCOc1ccc(N(CC)C(=O)COc2cc(=O)n(C)c3ccccc23)cc1 do in these assays?
Giardia FBPA inh: inactive; AmpC detergent: inconclusive; AmpC no deterg: 25µM; AMA1-RON2 inh: inactive

How did Cc1ccc(Cl)cc1-c1cc(C(=O)N2CCN(c3ccncc3)CC2)[nH]n1 do in these assays?
AMA1-RON2 inh: inactive

How did COc1ccc(-n2c(=S)[nH]c3ccc(C)cc3c2=O)cc1 do in these assays?
AMA1-RON2 inh: inactive

How did Clc1cccc(Cl)c1CSc1cc2c(nn1)-c1ccccc1CC2 do in these assays?
Giardia FBPA inh: inactive; AmpC detergent: inactive; AmpC no deterg: inactive; AMA1-RON2 inh: inactive

How did O=c1cc(-c2ccccc2Cl)oc2c([N+](=O)[O-])ccc(O)c12 do in these assays?
Giardia FBPA inh: inactive

Results for O=C(O)CCCNc1cc(N2CCN(C3CCCCC3)CC2)c2noc3c2c1C(=O)c1ccccc1-3 ?
AmpC detergent: inactive

How did COc1ccc(-n2c(=O)c(CCc3ccccc3)nc3cnc(N4CCOCC4)nc32)cc1 do in these assays?
Giardia FBPA inh: inactive
